Source: PubChem BioAssay (NCI)
Compounds without any hit were thinned out: in the full panel of roughly 83,000, 20% have a hit.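 Interpretation: 100, growth as untreated; towards 0, rising growth inhibition; 0, no net growth; 0 to -100, cell death. Compounds scoring below 10 were considered active.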 The source made the active and inactive calls.

How the values were obtained:
Experiment in all cases: NCI-60 one-dose screen, 48 h (100 = growth as untreated, 0 = no growth, -100 = all killed)
Settings in all cases: 10 µM
RPMI-8226 leukemia = tested on: RPMI-8226 leukemia
OVCAR-8 ovarian = tested on: OVCAR-8 ovarian
OVCAR-5 ovarian = tested on: OVCAR-5 ovarian
OVCAR-4 ovarian = tested on: OVCAR-4 ovarian
IGROV1 ovarian = tested on: IGROV1 ovarian
OVCAR-3 ovarian = tested on: OVCAR-3 ovarian
HS 578T breast = tested on: HS 578T breast
NCI/ADR-RES ovarian = tested on: NCI/ADR-RES ovarian
T-47D breast = tested on: T-47D breast
BT-549 breast = tested on: BT-549 breast
MDA-MB-435 melanoma = tested on: MDA-MB-435 melanoma
SW-620 colon = tested on: SW-620 colon
MCF7 breast = tested on: MCF7 breast
HCT-116 colon = tested on: HCT-116 colon
HCC-2998 colon = tested on: HCC-2998 colon
KM12 colon = tested on: KM12 colon
SK-OV-3 ovarian = tested on: SK-OV-3 ovarian

Measured: growth

N#Cc1ncc(-c2cc(F)c(F)c(F)c2)c(NC2CCCCCC2)n1
inactive: RPMI-8226 leukemia 81.1% | OVCAR-8 ovarian 96.2% | OVCAR-5 ovarian 104% | OVCAR-4 ovarian 77.8% | IGROV1 ovarian 93.5% | OVCAR-3 ovarian 100% | HS 578T breast 73.3% | NCI/ADR-RES ovarian 95.3% | T-47D breast 72.6% | BT-549 breast 100% | MDA-MB-435 melanoma 95.5% | SW-620 colon 92.8% | MCF7 breast 79.1% | HCT-116 colon 84.4% | HCC-2998 colon 91.9% | KM12 colon 78.7%

CNc1ccc(CSc2ccc(C)cc2)cc1
inactive: RPMI-8226 leukemia 20.8% | OVCAR-8 ovarian 91.1% | OVCAR-5 ovarian 101% | OVCAR-4 ovarian 34% | IGROV1 ovarian 78.6% | OVCAR-3 ovarian 90.6% | HS 578T breast 95.8% | NCI/ADR-RES ovarian 92.1% | T-47D breast 64.5% | MDA-MB-435 melanoma 85.2% | SW-620 colon 93.7% | MCF7 breast 77% | HCT-116 colon 93.6% | HCC-2998 colon 94% | KM12 colon 62.4%

CCCCCC(=O)c1ccc(OCCCN2CCN(C(=O)OCC)CC2)cc1
inactive: RPMI-8226 leukemia 48.6% | OVCAR-8 ovarian 104% | OVCAR-5 ovarian 86% | OVCAR-4 ovarian 85.1% | OVCAR-3 ovarian 104% | HS 578T breast 102% | NCI/ADR-RES ovarian 83.3% | T-47D breast 88.1% | BT-549 breast 91.4% | MDA-MB-435 melanoma 98.8% | SW-620 colon 93.2% | MCF7 breast 93% | HCT-116 colon 75.6% | HCC-2998 colon 96.9% | KM12 colon 94.4%

CCN(CC)CCCOCCCNc1cc(OC)cc2cccnc12
active: MCF7 breast -3.69%
inactive: RPMI-8226 leukemia 80.3% | OVCAR-8 ovarian 92.1% | OVCAR-5 ovarian 102% | OVCAR-4 ovarian 26.6% | IGROV1 ovarian 75.2% | OVCAR-3 ovarian 65.9% | HS 578T breast 100% | NCI/ADR-RES ovarian 95.4% | BT-549 breast 103% | SW-620 colon 99.9% | HCT-116 colon 94.5% | HCC-2998 colon 83.9% | KM12 colon 102%

COc1ccc2c(c1)C(=O)c1c-2c(OCCN(C)C)nc2cc(OC)c(OC)cc12
inactive: RPMI-8226 leukemia 32.2% | OVCAR-8 ovarian 37.2% | OVCAR-5 ovarian 117% | OVCAR-4 ovarian 50.7% | IGROV1 ovarian 35% | OVCAR-3 ovarian 63.9% | HS 578T breast 85.7% | NCI/ADR-RES ovarian 41.8% | T-47D breast 101% | MDA-MB-435 melanoma 56.8% | SW-620 colon 38.6% | MCF7 breast 28.9% | HCT-116 colon 30% | HCC-2998 colon 63.2% | KM12 colon 54.1%

Cc1ccc(Nc2nnc(-c3cc(-c4ccncc4)n(-c4ccccc4)n3)s2)cc1
inactive: RPMI-8226 leukemia 38.6% | OVCAR-8 ovarian 63.5% | OVCAR-5 ovarian 104% | SK-OV-3 ovarian 100% | IGROV1 ovarian 89.2% | OVCAR-3 ovarian 118% | HS 578T breast 61.9% | NCI/ADR-RES ovarian 59.2% | T-47D breast 64.5% | BT-549 breast 64.8% | MDA-MB-435 melanoma 78.3% | SW-620 colon 94% | MCF7 breast 80.3% | HCT-116 colon 51.3% | HCC-2998 colon 57.1% | KM12 colon 50.8%

c1ccc([I+]c2ccccc2)cc1
inactive: RPMI-8226 leukemia 46.7% | OVCAR-8 ovarian 39.2% | OVCAR-5 ovarian 85.2% | OVCAR-4 ovarian 66% | IGROV1 ovarian 45.6% | OVCAR-3 ovarian 62.7% | HS 578T breast 116% | NCI/ADR-RES ovarian 91.5% | T-47D breast 76.8% | BT-549 breast 65.5% | MDA-MB-435 melanoma 68.9% | SW-620 colon 40.8% | MCF7 breast 64% | HCT-116 colon 31% | KM12 colon 41.9%

COc1ccc(Cl)cc1C(=O)Nc1nc2ccc(Cl)cc2s1
inactive: RPMI-8226 leukemia 80.5% | OVCAR-8 ovarian 88.9% | OVCAR-5 ovarian 124% | SK-OV-3 ovarian 91.9% | IGROV1 ovarian 65.9% | OVCAR-3 ovarian 103% | HS 578T breast 102% | NCI/ADR-RES ovarian 102% | T-47D breast 47.2% | BT-549 breast 97.7% | MDA-MB-435 melanoma 97.6% | SW-620 colon 101% | MCF7 breast 41.7% | HCT-116 colon 53.2% | HCC-2998 colon 102% | KM12 colon 94.8%

Cc1cc(C)c2c(n1)sc1c(Nc3ccc(Cl)cc3)ncnc12
inactive: RPMI-8226 leukemia 23.7% | OVCAR-5 ovarian 29% | OVCAR-4 ovarian 84.4% | IGROV1 ovarian 70.8% | OVCAR-3 ovarian 33.3% | HS 578T breast 76.5% | NCI/ADR-RES ovarian 15.1% | T-47D breast 23.4% | BT-549 breast 29.8% | MDA-MB-435 melanoma 27.3% | SW-620 colon 34% | MCF7 breast 16.5% | HCT-116 colon 15.1% | HCC-2998 colon 54.4% | KM12 colon 43.1%
active: OVCAR-8 ovarian 4.06%
